Results on 16 compounds are retold here after PubChem BioAssay (EPA / NIEHS).

Values joined by “and” are separate entries in the source; they are usually repeats but may differ in a detail not shown here. Identical values can stand only once. Active and inactive are the calls of the source. The calls were made as follows: active = hit-call score of the fitted dose curve at least 0.9, where 1 is the maximum; inactive = score below 0.9.

Conditions in all cases: mRNA level, 48 h; actives raise or lower the signal
Read-out in assay [1]: Alpha-fetoprotein (AFP) gene, AFP (gene 174)
The assay is described as follows: LTEA_HepaRG_AFP: Life Technologies and Expression Analysis (LTEA) Assay for Alpha-fetoprotein (AFP) gene using HepaRG (AID 2283472). Summed up:
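Differentiated human HepaRG cells exposed 48 h in serum-free induction medium, 8-point half-log series from 100 uM in 0.5% DMSO, duplicate. AFP mRNA by qRT-PCR, normalized to ACTB, GAPDH, POLR2A; bidirectional fit vs DMSO.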

Read-out in assay [2]: BCL2L11 (gene 10018)
Kind of assay: LTEA_HepaRG_BCL2L11: Life Technologies and Expression Analysis (LTEA) Assay for Bcl-2 (BCL2L11) gene using HepaRG (AID 2283473). Summed up:
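Read-out is BCL2L11 transcript level by qRT-PCR, normalized to three housekeeping genes and fitted bidirectionally against 0.5% DMSO vehicle. HepaRG cells received chemicals for 48 h in serum-free induction medium, 100 uM down in half-log dilutions.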

Read-out in assay [3]: Apolipoprotein A-V (APOA5) gene, APOA5 (gene 116519)
Kind of assay: LTEA_HepaRG_APOA5: Life Technologies and Expression Analysis (LTEA) Assay for Apolipoprotein A-V (APOA5) gene using HepaRG (AID 2283474). The method, boiled down:
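Readout is APOA5 transcript level by qRT-PCR on Fluidigm dynamic arrays, normalized to three housekeeping genes. HepaRG cultures received chemicals for 48 h at up to 100 uM (half-log steps, 0.5% DMSO), with gain or loss scored relative to DMSO.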

Read-out in assay [4]: Apoptosis regulator Bcl-2 (Homo sapiens) (UniProt P10415)
The assay is described as follows: LTEA_HepaRG_BCL2: Life Technologies and Expression Analysis (LTEA) Assay for Bcl-2 gene using HepaRG (AID 2283475). Summed up:
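Differentiated human HepaRG cells in serum-free induction medium exposed 48 h, in duplicate, to 8-point half-log series from 100 uM in 0.5% DMSO. BCL2 mRNA by qRT-PCR (TaqMan/Fluidigm), normalized to ACTB, GAPDH, POLR2A; bidirectional fit against DMSO.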

Read-out in assay [5]: Bcl-2 (BID) gene, BID (gene 637)
The assay is described as follows: LTEA_HepaRG_BID: Life Technologies and Expression Analysis (LTEA) Assay for Bcl-2 (BID) gene using HepaRG (AID 2283476). The method, boiled down:
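Gene expression by qRT-PCR in HepaRG cells after 48 h exposure, duplicate wells, eight half-log concentrations topping at 100 uM in 0.5% DMSO. Normalized to ACTB, GAPDH, POLR2A; bidirectional fitting relative to DMSO.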

Read-out in assay [6]: Caspase-3 (Homo sapiens) (UniProt P42574)
The assay is described as follows: LTEA_HepaRG_CASP3: Life Technologies and Expression Analysis (LTEA) Assay for cysteine-aspartic acid protease (CASP3) using HepaRG (AID 2283477). Summed up:
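Read-out is CASP3 mRNA level by TaqMan qRT-PCR in human HepaRG cells after 48 h chemical exposure. Eight half-log concentrations topping at 100 uM were tested in 0.5% DMSO; gain or loss was fitted relative to DMSO.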

Read-out in assay [7]: Cytochrome P450 (CYP24A1), CYP24A1 (gene 1591)
Kind of assay: LTEA_HepaRG_CYP24A1: Life Technologies and Expression Analysis (LTEA) Assay for Cytochrome P450 (CYP24A1) using HepaRG (AID 2283478). Summed up:
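HepaRG, 48 h chemical exposure, 8-pt half-log CRC from 100 uM, 0.5% DMSO vehicle, duplicates. Endpoint: CYP24A1 mRNA by Fluidigm TaqMan qRT-PCR, normalized ACTB/GAPDH/POLR2A; gain/loss fit vs DMSO.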

Read-out in assay [8]: Cytochrome P450 (CYP1A2), CYP1A2 (gene 1544)
Kind of assay: LTEA_HepaRG_CYP1A2: Life Technologies and Expression Analysis (LTEA) Assay for Cytochrome P450 (CYP1A2) using HepaRG (AID 2283479). Summed up:
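CYP1A2 transcript induction or loss, quantified by Fluidigm qRT-PCR against three housekeeping genes, was fitted bidirectionally against 0.5% DMSO controls. Human HepaRG cells received eight half-log concentrations from 100 uM over 48 h.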

Read-out in assay [9]: cysteine-aspartic acid protease (CASP8), CASP8 (gene 841)
The assay is described as follows: LTEA_HepaRG_CASP8: Life Technologies and Expression Analysis (LTEA) Assay for cysteine-aspartic acid protease (CASP8) using HepaRG (AID 2283480). The method, boiled down: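 HepaRG, 48 h exposure, duplicate wells; 8 conc, half-log from 100 uM, 0.5% DMSO. Serum-free induction medium. CASP8 mRNA by TaqMan qRT-PCR, norm. ACTB/GAPDH/POLR2A; gain/loss fitted vs DMSO.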

Read-out in assay [10]: Cytochrome P450 (CYP2B6), CYP2B6 (gene 1555)
The assay is described as follows: LTEA_HepaRG_CYP2B6: Life Technologies and Expression Analysis (LTEA) Assay for Cytochrome P450 (CYP2B6) using HepaRG (AID 2283481). The method, boiled down:
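HepaRG cells plated 48 h, switched to serum-free induction medium, then dosed 48 h (8 points, half-log from 100 uM, 0.5% DMSO). RNA isolated; CYP2B6 expression measured by qRT-PCR; gain or loss fitted relative to DMSO.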

Chain of Apoptosis regulator Bcl-2 (Homo sapiens) (P10415 whole entry, looked up): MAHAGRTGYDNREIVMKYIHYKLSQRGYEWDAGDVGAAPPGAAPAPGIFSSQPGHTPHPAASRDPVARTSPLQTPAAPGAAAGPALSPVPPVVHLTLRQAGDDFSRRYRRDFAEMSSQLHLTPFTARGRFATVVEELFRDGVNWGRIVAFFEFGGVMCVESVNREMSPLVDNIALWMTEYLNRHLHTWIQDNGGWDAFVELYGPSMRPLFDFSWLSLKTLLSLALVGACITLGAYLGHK
Chain of Caspase-3 (Homo sapiens) (P42574 whole entry, looked up): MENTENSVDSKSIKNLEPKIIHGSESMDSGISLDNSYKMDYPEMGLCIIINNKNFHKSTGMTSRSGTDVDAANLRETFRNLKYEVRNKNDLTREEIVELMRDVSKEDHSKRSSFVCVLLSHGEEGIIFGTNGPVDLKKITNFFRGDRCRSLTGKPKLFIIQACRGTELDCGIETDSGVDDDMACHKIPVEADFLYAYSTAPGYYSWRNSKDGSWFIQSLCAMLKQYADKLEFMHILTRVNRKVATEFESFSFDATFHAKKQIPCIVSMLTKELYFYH

`C[C@]12CCC(=O)C[C@@H]1CC[C@@H]1[C@@H]2CC[C@]2(C)[C@@H](O)CC[C@@H]12`: the result in [1], in assay [2], in assay [3], in [4], in assay [5] and in [6] was inactive. The call in assay [7], in assay [9] and in assay [10] was inactive. The AC50 (usually the midpoint of the concentration-response curve, whichever way the signal moves) in assay [8] is 65.1 µM (active).

In the case of `Cc1ccccc1N`, the call in [1], in [2], in assay [3], in assay [4], in [5] and in [6] was inactive. The compound was classed as inactive in [7], in assay [8], in [9] and in [10].

In the case of `Cn1sc(Cl)cc1=O`, the compound was called inactive in assay [1], in assay [2], in [3], in [4], in assay [5] and in assay [6]. Further, the compound was classed as inactive in assay [7], in assay [8], in [9] and in assay [10].

`O=[N+]([O-])c1ccc(O)c([N+](=O)[O-])c1`: the AC50 in [1] was 24.2 µM (active); in assay [2] it was 13.1 µM (active); in assay [3] it was 25.3 µM (active); in [4], 12.1 µM (active); in [5], 12.9 µM (active); in [6], 7 µM (active). Moreover, the AC50 in assay [8] was 17.2 µM (active); in assay [9], 22.3 µM (active); in assay [10], 16 µM (active). Besides, the outcome in [7] was inactive.

Turning to `C=C(C)C(=O)[O][Sn]([CH2]CCC)([CH2]CCC)[CH2]CCC`, the AC50 in [1] was 2.17 µM (active); in assay [2], 88.3 µM (active); in assay [3], 2.92 µM (active); in assay [4] it was 2.07 µM (active); in assay [5] it was 1.58 µM (active); in [6] it was 5 µM (active). The concentration at half-maximal activity (AC50) in assay [8] was 0.471 µM (active); in assay [10], 2.33 µM (active). For the same compound, the compound was classed as inactive in [7] and in [9].

As for `ClCC(Cl)CCl`, the call in assay [1], in assay [2], in assay [4], in [6], in assay [7] and in assay [8] was inactive. For the same compound, the result in assay [9] was inactive. The AC50 was 77.6 µM (active) in assay [3], 84.3 µM (active) in assay [5] and 17.7 µM (active) in assay [10].

Take `COc1cc(-c2ccc(N)c(OC)c2)ccc1N`: the concentration at half-maximal activity (AC50) was 50 µM (active) in assay [1]; 23.6 µM (active) and 25.8 µM (active) in [8]; 3.49 µM (active) and 4.26 µM (active) in assay [10]. In addition, the outcome in assay [2], in assay [3], in [4], in assay [5], in [6] and in [7] was inactive. Also, the outcome in [9] was inactive.

As to `O=C(O)C(F)(F)C(F)(F)C(F)(F)C(F)(F)C(F)(F)C(F)(F)C(F)(F)C(F)(F)C(F)(F)C(F)(F)F`, the compound was classed as inactive in assay [1], in assay [3], in assay [4], in assay [5], in [6] and in [7]. The outcome in [9] was inactive. Besides, the half-maximal activity concentration (AC50) is 47.8 µM (active) in assay [2], 41.6 µM (active) in [8] and 47.8 µM (active) in assay [10].

Regarding `C[C@@H]1C[C@@H]([C@H](O)CC2CC(=O)NC(=O)C2)C(=O)[C@@H](C)C1`, the half-maximal activity concentration (AC50) in assay [1] is 15.5 µM (active); in assay [3], 26 µM (active); in assay [5], 50 µM (active); in assay [6], 12.3 µM (active); in [9], 79.9 µM (active). Besides, the result in [2] and in [4] was inactive.

Regarding `O=C(O)C(Cl)(Cl)Cl`, the compound was classed as inactive in [1], in [2], in assay [3], in assay [4], in assay [5] and in assay [6]. For the same compound, the compound was classed as inactive in assay [7], in [8], in assay [9] and in assay [10].

For `CCC(=O)C(CC(C)N(C)C)(c1ccccc1)c1ccccc1` (stereo unspecified), the AC50 in assay [1] is 36.2 µM (active); in [8], 36.2 µM (active); in assay [10], 2.41 µM (active). In addition, the compound was called inactive in [2], in assay [3], in [4], in [5], in assay [6] and in [7]. Moreover, the compound was classed as inactive in assay [9].

Take `CCOP(=S)(OCC)SCSP(=S)(OCC)OCC`: the AC50 in assay [1] is 50 µM (active); in assay [2], 0.228 µM (active); in assay [6] it was 0.095 µM (active); in assay [8] it was 50 µM (active); in assay [10], 13 µM (active). Moreover, the compound was called inactive in assay [3], in assay [4], in assay [5] and in [9].

As to `CC(=O)[O][Hg][c]1ccccc1`, the half-maximal activity concentration (AC50) was 5 µM (active) in [1]; 11.9 µM (active) in [2]; 4.21 µM (active) in [3]; 23.1 µM (active) in [6]; 5 µM (active) in assay [8]; 26.6 µM (active) in assay [9]. In assay [10], the AC50 is 6.12 µM (active). Also, the outcome in assay [4], in assay [5] and in assay [7] was inactive.

Turning to `CC(C)(C)c1cc(O)ccc1O`, the compound was called inactive in assay [1], in [2], in [3], in assay [4], in assay [5] and in assay [6]. Besides, the outcome in assay [7], in assay [8], in assay [9] and in [10] was inactive.

For the compound `C=CC(=O)OCCCCCC(C)C`, the result in [1], in assay [2], in [4], in assay [5], in [6] and in [7] was inactive. Further, the result in assay [9] and in assay [10] was inactive. Also, the AC50 in assay [3] is 0.483 µM (active); in assay [8], 50 µM (active).

Consider `O=C(O)C(F)(F)C(F)(F)C(F)(F)C(F)(F)C(F)(F)C(F)(F)F`, for which the call in assay [1], in assay [2], in assay [3], in assay [4], in [5] and in assay [6] was inactive. In addition, the compound was called inactive in assay [7], in [8] and in [9]. In addition, the AC50 in assay [10] is 24.9 µM (active).
